Measurements as given in PubChem BioAssay AID1159580 (chemical genetic matrix, 2015).
Where “and” joins values, the source holds several entries; their conditions need not be identical. Equal values may be shown once. The campaign covered roughly 5,500 compounds. About 2,000 (36%) were called active. Not shown: some 18% with an inconclusive outcome. The list shows a part of the results. Unmarked numbers belong to inactive results. Cut-off read from the data, not from the text of the source: active = normalized growth mostly below about 0.91 (no sharp cut-off); inconclusive = no clear call, values can overlap the other calls; inactive = mostly above about 0.92.

Experiment: chemical genetic growth profiling, strain panel (AID 1159580);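 note: tested at 20 µM; growth read once vehicle control cultures reached saturation at 30 °C; 1 = growth at the plate median or of vehicle wells; lower values mean less growth of the strain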
Conditions: S. cerevisiae deletion strains, growth OD

## CC[N+](CC)(CC)CCOc1cccc(OCC[N+](CC)(CC)CC)c1OCC[N+](CC)(CC)CC
Locus YAL013W, strain DEP1, stronger effect = lower value
  normalized growth: 1.01
Locus YAL021C, strain ccr4, stronger effect = lower value
  normalized growth: 1.02
Locus YAL026C, strain drs2, stronger effect = lower value
  normalized growth: 1.01
Locus YAL030W, strain snc1, stronger effect = lower value
  normalized growth: 1.02
Locus YAL040C, strain CLN3, stronger effect = lower value
  normalized growth: 1.01
Locus YBL061C, strain skt5, stronger effect = lower value
  normalized growth: 1.02
Locus YBR009C, strain hhf1, stronger effect = lower value
  normalized growth: 1
Locus YBR021W, strain FUR4, stronger effect = lower value
  normalized growth: 1.01
Locus YBR023C, strain chs3, stronger effect = lower value
  normalized growth: 1.02
Locus YBR171W, strain sec66, stronger effect = lower value
  normalized growth: 1.02
Locus YBR229C, strain ROT2, stronger effect = lower value
  normalized growth: 1.01
Locus YBR231C, strain swc5, stronger effect = lower value
  normalized growth: 0.958
Locus YBR279W, strain paf1, stronger effect = lower value
  normalized growth: 1.03
Locus YCL011C, strain gbp2, stronger effect = lower value
  normalized growth: 1.02
Locus YCL016C, strain dcc1, stronger effect = lower value
  normalized growth: 1.02
Locus YCL029C, strain bik1, stronger effect = lower value
  normalized growth: 1
Locus YCL061C, strain MRC1 (second series), stronger effect = lower value
  normalized growth: 0.999
Locus YCL061C, strain MRC1, stronger effect = lower value
  normalized growth: 1.01
Locus YCL069W, strain vba3, stronger effect = lower value
  normalized growth: 1.01
Locus YCR088W, strain abp1, stronger effect = lower value
  normalized growth: 1.02
Locus YDL005C, strain med2, stronger effect = lower value
  normalized growth: 1.03
Locus YDL035C, strain GPR1, stronger effect = lower value
  normalized growth: 1
Locus YDL040C, strain nat1, stronger effect = lower value
  normalized growth: 1.01
Locus YDL074C, strain BRE1, stronger effect = lower value
  normalized growth: 1.02
Locus YDL101C, strain DUN1, stronger effect = lower value
  normalized growth: 1.01
Locus YDL134C, strain PPH21, stronger effect = lower value
  normalized growth: 1
Locus YDL185W, strain tfp1, stronger effect = lower value
  normalized growth: 1.02
Locus YDL192W, strain arf1, stronger effect = lower value
  normalized growth: 1.01
Locus YDR001C, strain nth1, stronger effect = lower value
  normalized growth: 1.01
Locus YDR069C, strain doa4, stronger effect = lower value
  normalized growth: 0.999
Locus YDR101C, strain arx1, stronger effect = lower value
  normalized growth: 0.996
Locus YDR137W, strain rgp1, stronger effect = lower value
  normalized growth: 1.05
Locus YDR150W, strain NUM1, stronger effect = lower value
  normalized growth: 0.995
Locus YDR159W, strain sac3, stronger effect = lower value
  normalized growth: 0.965
Locus YDR162C, strain NBP2, stronger effect = lower value
  normalized growth: 1.01
Locus YDR195W, strain ref2
  normalized growth: 0.983
Locus YDR297W, strain sur2, stronger effect = lower value
  normalized growth: 1.01
Locus YDR318W, strain mcm21, stronger effect = lower value
  normalized growth: 1.01
Locus YDR334W, strain swr1, stronger effect = lower value
  normalized growth: 1.01
Locus YDR335W, strain msn5, stronger effect = lower value
  normalized growth: 1.01
Locus YDR363W, strain ESC2, stronger effect = lower value
  normalized growth: 1.02
Locus YDR388W, stronger effect = lower value
  normalized growth: 1.01
Locus YDR392W, strain spt3, stronger effect = lower value
  normalized growth: 0.673 (active)
Locus YDR502C, strain sam2, stronger effect = lower value
  normalized growth: 1
Locus YEL003W, strain gim4, stronger effect = lower value
  normalized growth: 1.01
Locus YEL037C, strain rad23, stronger effect = lower value
  normalized growth: 1.01
Locus YEL061C, strain CIN8 (second series), stronger effect = lower value
  normalized growth: 1.01
Locus YEL061C, strain CIN8, stronger effect = lower value
  normalized growth: 1.01
Locus YER002W, strain NOP16, stronger effect = lower value
  normalized growth: 0.986
Locus YER015W, strain faa2, stronger effect = lower value
  normalized growth: 0.994
Locus YER016W, strain bim1, stronger effect = lower value
  normalized growth: 0.984
Locus YER110C, stronger effect = lower value
  normalized growth: 1.01
Locus YER111C, strain swi4, stronger effect = lower value
  normalized growth: 1.02
Locus YER155C, strain BEM2 (second series), stronger effect = lower value
  normalized growth: 0.914
Locus YER155C, strain BEM2, stronger effect = lower value
  normalized growth: 1.02
Locus YER167W, strain BCK2, stronger effect = lower value
  normalized growth: 1.01
Locus YFR010W, strain ubp6, stronger effect = lower value
  normalized growth: 1.01
Locus YGL078C, strain dbp3, stronger effect = lower value
  normalized growth: 1
Locus YGL086W, strain mad1, stronger effect = lower value
  normalized growth: 0.98
Locus YGL167C, strain pmr1, stronger effect = lower value
  normalized growth: 1.02
Locus YGL173C, strain kem1, stronger effect = lower value
  normalized growth: 1.01
Locus YGL227W, strain vid30, stronger effect = lower value
  normalized growth: 1.03
Locus YGL240W, strain doc1, stronger effect = lower value
  normalized growth: 0.994
Locus YGL248W, strain PDE1, stronger effect = lower value
  normalized growth: 1.01
Locus YGL253W, strain hxk2, stronger effect = lower value
  normalized growth: 1.01
Locus YGR135W, strain pre9, stronger effect = lower value
  normalized growth: 1.03
Locus YGR229C, strain SMI1, stronger effect = lower value
  normalized growth: 1.05
Locus YGR252W, strain gcn5, stronger effect = lower value
  normalized growth: 0.969
Locus YHR013C, strain ard1, stronger effect = lower value
  normalized growth: 1.02
Locus YHR027C, strain rpn1, stronger effect = lower value
  normalized growth: 1.01
Locus YHR030C, strain SLT2, stronger effect = lower value
  normalized growth: 1 and 1.01
Locus YHR079C, strain IRE1 (second series), stronger effect = lower value
  normalized growth: 1.02
Locus YHR079C, strain IRE1, stronger effect = lower value
  normalized growth: 1.03
Locus YHR094C, strain hxt1, stronger effect = lower value
  normalized growth: 1.01
Locus YHR129C, strain ARP1, stronger effect = lower value
  normalized growth: 1
Locus YHR142W, strain chs7, stronger effect = lower value
  normalized growth: 1.02
Locus YHR200W, strain rpn10, stronger effect = lower value
  normalized growth: 1.02
Locus YIL066C, strain RNR3, stronger effect = lower value
  normalized growth: 1.01
Locus YIL073C, strain SPO22, stronger effect = lower value
  normalized growth: 1.05
Locus YIL125W, strain kgd1, stronger effect = lower value
  normalized growth: 1.01
Locus YIR030C, strain dcg1, stronger effect = lower value
  normalized growth: 1.01
Locus YJL092W, strain hpr5, stronger effect = lower value
  normalized growth: 1.02
Locus YJL095W, strain BCK1 (second series), stronger effect = lower value
  normalized growth: 1.02
Locus YJL095W, strain BCK1, stronger effect = lower value
  normalized growth: 1.02 and 0.997
Locus YJL115W, strain asf1, stronger effect = lower value
  normalized growth: 1.02
Locus YJL129C, strain trk1, stronger effect = lower value
  normalized growth: 1.01
Locus YJL134W, strain LCB3, stronger effect = lower value
  normalized growth: 1.01
Locus YJL154C, strain vps35, stronger effect = lower value
  normalized growth: 1.01
Locus YJL164C, strain tpk1, stronger effect = lower value
  normalized growth: 1.03
Locus YJL166W, strain qcr8, stronger effect = lower value
  normalized growth: 1.03
Locus YJL168C, strain set2, stronger effect = lower value
  normalized growth: 1.01
Locus YJL187C, strain SWE1 (second series), stronger effect = lower value
  normalized growth: 1.01
Locus YJL187C, strain SWE1, stronger effect = lower value
  normalized growth: 1.02
Locus YJR043C, strain POL32, stronger effect = lower value
  normalized growth: 1.01
